The source made the active and inactive calls.

Test [1] can be described thus: compounds binding Alexa647 anti-His antibody – biochemical, small-molecule microarray, 635 nm fluorescence, artefact control for SMM control protein annotation, primary screen (AID 1128).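 Note: score merges feature fluorescence with signal-to-noise for each printed compound spot.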 Conditions: higher = more signal.
For test [2], the system named is Human papillomavirus type 1a E7 protein (residues 1-88). Briefly: HPV1a E7 small-molecule binders, primary screen, biochemical, small-molecule microarray, residues 1-88, 635 nm (AID 1129). To be noted: small-molecule microarray binding, fluorescence 635 nm; higher = more signal.
Test [3] addresses Focal adhesion kinase 1 (Homo sapiens) (UniProt Q05397). Briefly: PTK2 protein binding on printed compound slides – biochemical, small-molecule microarray, 635/667 nm fluorescence, BSA, DTT, primary screen (AID 1130).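 Note: composite of spot emission at 667 nm and signal to noise over triplicate slides.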 To be noted: 635 nm fluorescence, higher = more signal.
Test [4] relates to Fibrinogen (Alexa647-labelled). Briefly: Alexa647-fibrinogen binding to printed small molecules – biochemical, small-molecule microarray, 635/667 nm fluorescence, artefact control for SMM control-protein annotation, profiling panel (AID 1131).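 Note: z-score merges 667 nm fluorescence with per-spot signal-to-noise over triplicate slides.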 Conditions: fibrinogen-A647 binding fluorescence, higher = more signal.
Test [5] addresses Follistatin (Homo sapiens) (UniProt P19883). Briefly: FST protein binding to printed compounds – biochemical, small-molecule microarray, 635/667 nm fluorescence, primary screen (AID 1132). To be noted: 635 nm fluorescence, higher = more signal.
In test [6] the target is Fibroblast growth factor 2 (Homo sapiens) (UniProt P09038). The test is described as follows: basic fibroblast growth factor binding to printed compounds – biochemical, small-molecule microarray, 635/667 nm fluorescence, primary screen (AID 1133). To be noted: FGF2, fluorescence 635/667, higher = more signal.
Sequence of Fibroblast growth factor 2 (Homo sapiens) (P09038 whole entry, looked up): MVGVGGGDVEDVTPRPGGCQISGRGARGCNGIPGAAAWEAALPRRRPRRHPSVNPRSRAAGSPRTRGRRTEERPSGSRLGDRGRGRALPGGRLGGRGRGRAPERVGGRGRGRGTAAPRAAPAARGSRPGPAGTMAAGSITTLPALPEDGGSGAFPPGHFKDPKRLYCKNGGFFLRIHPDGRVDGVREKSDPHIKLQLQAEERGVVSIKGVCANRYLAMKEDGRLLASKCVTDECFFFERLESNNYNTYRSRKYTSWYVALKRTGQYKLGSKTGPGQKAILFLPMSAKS
Test [7] is described as follows: JC-1 mitochondrial potential readout, lung cancer cells – cell-based, A549, JC-1 fluorescence, basal, 24 h, 100 nL, profiling panel (AID 1138).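 Note: A549 lung adenocarcinoma cells under basal conditions with no added stimulus; test concentration not given here.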 To be noted: higher = more signal.
In test [8] the test system is Lefty1. Briefly: Lefty1 protein binding to printed compounds – biochemical, small-molecule microarray, 635/667 nm fluorescence, primary screen (AID 1139). To be noted: fluorescence 635/667, higher = more signal.
The test system of test [9] is wheat germ agglutinin (Triticum aestivum), Alexa647-labelled. The test is described as follows: Alexa647-WGA lectin binding to printed small molecules – biochemical, small-molecule microarray, 635/667 nm fluorescence, artefact control for SMM control-protein annotation, profiling panel (AID 1140).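 Note: score merges 667 nm feature emission with signal to noise over triplicate slides.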 Conditions: WGA-A647 binding, 635 nm fluorescence, higher = more signal.

Test [10] deals with Luciferin 4-monooxygenase (Photinus pyralis) (UniProt P08659). The test is described as follows: inhibition of purified Photinus pyralis luciferase – biochemical, luminescence, purified enzyme, 2006 set, primary screen (AID 1141).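 Note: cell-free assay with purified firefly luciferase at 100 ng per well in PBS; test concentration not given here.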 To be noted: purified firefly luciferase, SteadyGlo luminescence, 30 min; higher = more signal, called active from +8 up or from −8 down.
Sequence of Luciferin 4-monooxygenase (Photinus pyralis) (P08659 whole entry, looked up): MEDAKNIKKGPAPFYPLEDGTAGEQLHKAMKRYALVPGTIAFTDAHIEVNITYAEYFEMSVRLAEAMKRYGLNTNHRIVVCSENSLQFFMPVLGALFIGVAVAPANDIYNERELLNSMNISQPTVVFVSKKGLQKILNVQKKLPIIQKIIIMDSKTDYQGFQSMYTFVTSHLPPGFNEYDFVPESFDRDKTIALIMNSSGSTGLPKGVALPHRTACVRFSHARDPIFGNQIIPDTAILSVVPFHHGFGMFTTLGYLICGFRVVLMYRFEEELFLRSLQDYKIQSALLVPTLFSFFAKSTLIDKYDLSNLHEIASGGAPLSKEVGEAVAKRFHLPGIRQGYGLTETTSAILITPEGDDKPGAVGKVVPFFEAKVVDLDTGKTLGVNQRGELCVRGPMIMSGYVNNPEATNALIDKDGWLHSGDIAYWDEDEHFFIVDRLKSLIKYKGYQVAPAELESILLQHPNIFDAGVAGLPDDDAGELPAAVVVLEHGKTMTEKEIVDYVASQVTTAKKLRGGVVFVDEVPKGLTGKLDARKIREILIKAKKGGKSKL

Sequence of Focal adhesion kinase 1 (Homo sapiens) (Q05397 whole entry, looked up): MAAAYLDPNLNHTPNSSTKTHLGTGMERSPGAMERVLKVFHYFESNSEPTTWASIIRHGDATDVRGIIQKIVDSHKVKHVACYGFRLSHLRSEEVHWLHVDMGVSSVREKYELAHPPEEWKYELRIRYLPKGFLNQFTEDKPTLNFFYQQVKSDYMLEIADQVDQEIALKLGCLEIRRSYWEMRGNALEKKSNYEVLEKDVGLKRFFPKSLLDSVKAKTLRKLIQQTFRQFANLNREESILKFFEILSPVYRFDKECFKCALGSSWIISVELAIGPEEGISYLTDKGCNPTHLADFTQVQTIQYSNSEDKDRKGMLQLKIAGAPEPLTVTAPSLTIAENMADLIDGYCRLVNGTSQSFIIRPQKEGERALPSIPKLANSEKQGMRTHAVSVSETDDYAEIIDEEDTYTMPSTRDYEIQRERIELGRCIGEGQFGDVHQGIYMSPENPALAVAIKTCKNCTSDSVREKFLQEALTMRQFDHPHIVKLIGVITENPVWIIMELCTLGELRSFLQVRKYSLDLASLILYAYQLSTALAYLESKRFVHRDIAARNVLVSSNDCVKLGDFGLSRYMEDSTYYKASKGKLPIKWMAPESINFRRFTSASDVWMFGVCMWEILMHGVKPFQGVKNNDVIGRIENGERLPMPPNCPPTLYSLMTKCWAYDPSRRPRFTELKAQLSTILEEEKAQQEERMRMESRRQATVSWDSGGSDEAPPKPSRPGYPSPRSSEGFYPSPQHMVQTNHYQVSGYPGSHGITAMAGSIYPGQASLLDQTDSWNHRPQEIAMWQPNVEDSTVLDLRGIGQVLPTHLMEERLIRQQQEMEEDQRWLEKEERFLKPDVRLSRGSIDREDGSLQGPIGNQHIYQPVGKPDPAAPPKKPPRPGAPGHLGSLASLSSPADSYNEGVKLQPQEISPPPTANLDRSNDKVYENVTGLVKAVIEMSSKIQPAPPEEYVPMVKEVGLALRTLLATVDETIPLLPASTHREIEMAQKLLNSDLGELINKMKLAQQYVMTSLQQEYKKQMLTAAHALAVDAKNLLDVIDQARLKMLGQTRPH
Sequence of Follistatin (Homo sapiens) (P19883 whole entry, looked up): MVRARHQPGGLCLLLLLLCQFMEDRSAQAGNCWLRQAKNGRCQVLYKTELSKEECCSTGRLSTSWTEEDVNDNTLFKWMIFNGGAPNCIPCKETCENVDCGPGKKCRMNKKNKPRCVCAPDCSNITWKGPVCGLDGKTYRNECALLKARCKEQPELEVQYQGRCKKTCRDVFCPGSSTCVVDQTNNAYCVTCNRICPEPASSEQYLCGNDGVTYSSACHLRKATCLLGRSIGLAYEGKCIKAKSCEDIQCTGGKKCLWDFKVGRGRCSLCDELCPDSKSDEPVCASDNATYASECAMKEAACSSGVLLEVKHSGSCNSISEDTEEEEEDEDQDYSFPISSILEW

Regarding `CC(C)NC(=O)[C@@]1(C)c2ccccc2C(=O)N(Cc2ccc(OC(F)(F)F)cc2)[C@H]1c1ccc(CO)cc1`, the composite z-score is 0.22 in [1]; -0.14 in test [2]; -0.232 in [3]; -0.535 in test [4]; -0.333 in test [5]; -0.843 in test [6]. Further, the composite z-score is -1.44 in [8] and -0.641 in test [9]. The z-score in test [7] was -0.19; in test [10], -0.183 (inactive).
Turning to `N#Cc1ccc(NN2C(C(O)c3ccc(Br)cc3)C=CC3C(=O)N(c4ccccc4)C(=O)C32)cc1` (stereo not given), the composite z-score was found to be 1.28 in test [1]; 1.18 in [2]; 0.633 in test [3]; 0.561 in test [4]; 0.873 in test [5]; 0.127 in test [6]. The composite z-score in test [8] was -0.0682; in test [9], 1.49. In addition, the z-score in test [7] is 0.494; in [10], -0.517 (inactive).
For the molecule `CC(CO)N1C(=O)[C@@H]2[C@H]3C(=O)OCC=C[C@H]3OC23C=CCN(Cn2nnc4ccccc42)C(=O)[C@@H]13` (stereo not given in full), the composite z-score in test [1] is -1.02; in test [2] it was -1.43; in test [3], -0.432; in test [4], -0.8; in test [5] it was -0.72; in test [6], -0.358. Besides, the composite z-score in test [8] was -0.406; in test [9], -0.596. The z-score in test [7] is -0.528; in [10], 0.27 (inactive).
On to `CC(C)C(O)C1C=CC2C(=O)N(c3ccccc3)C(=O)C2N1Nc1ccccc1` (stereo not given), for which the composite z-score was 0.331 in test [1]; 1.29 in test [2]; 0.463 in test [3]; 1.05 in test [4]; 0.986 in test [5]; -0.11 in [6]. The composite z-score in [8] amounted to 0.63; in [9], 1.14. In addition, the figures for the z-score in test [7] and in [10] were 0.0126 and 0.172 (inactive), respectively.
On to `COCCOC(=O)N1C(=O)[C@@]2(c3cc(C#CC4=CCCCC4)ccc31)[C@H](C(=O)Nc1nc3ccccc3s1)[C@H]1C(=O)O[C@H](c3ccccc3)[C@H](c3ccccc3)N1[C@@H]2c1ccc(O)cc1`, for which the composite z-score came out at 0.174 in test [1]; 1.21 in test [2]; 1.38 in [3]; 0.362 in test [4]; 1.39 in test [5]; 1.7 in [6]. In addition, the figures for the composite z-score in test [8] and in test [9] were 0.869 and 0.529, respectively. The z-score was -2.1 in [7] and -1.5 (inactive) in [10].
`CC(C)C(CO)N1C(=O)[C@@H]2C3C(=O)OCCC/C=C\[C@H]3OC23C=CCN(c2ccc4ccccc4c2)C(=O)[C@@H]13` (stereo not given in full): the composite z-score in [1] was -0.236; in test [2] it was -0.696; in [3], 0.374; in test [4] it was -1.62; in test [5], -0.0619; in test [6], -1.02. The results for the composite z-score in test [8] and in [9] were 0.0124 and 0.562, respectively. In addition, the z-score in test [7] is 0.723; in test [10] it was -0.526 (inactive).
Regarding `C=CCN1C(=O)[C@]2(CCC(=O)OC(C)(C)C)N=C(c3ccc(OCCCO)cc3)O[C@@H]2c2ccccc21`, the composite z-score in test [1] is 2.42; in [2], 0.944; in test [3], 0.469; in test [4], 0.317; in [5], 1.19; in test [6], -0.132. Further, the composite z-score in [8] came out at 0.467; in test [9], 0.27. Further, the z-score in test [7] was 0.859; in [10], -5.66 (inactive).
As to `CCCC[C@@H](O)C1=C(COc2ccccc2)C[C@H]2C(=O)N(Cc3ccccc3)C(=O)[C@H]2[C@H]1CO`, the composite z-score is -0.412 in test [1]; -0.0512 in test [2]; -0.0235 in test [3]; 0.832 in test [4]; 0.269 in test [5]; 0.275 in test [6]. Further, the figures for the composite z-score in test [8] and in test [9] were 0.634 and 0.371, respectively. Further, the z-score was 0.85 in test [7] and -1.25 (inactive) in test [10].
As to `COc1cc2c(cc1O)C(c1cccs1)N(Cc1cc3c(cc1Br)OCO3)CC2` (stereo not given), the composite z-score in test [1] was found to be 1.83; in test [2], 1.28; in [3], 0.822; in test [4], 0.976; in test [5] it was 1.08; in test [6] it was 0.75. Also, the composite z-score in [8] was found to be 0.556; in test [9], 0.544. In addition, the figures for the z-score in test [7] and in test [10] were -1.56 and -0.657 (inactive), respectively.
On to `O=C(O)[C@@H]1[C@@H]2C(=O)N(c3ccccc3)C(=O)[C@@H]2C[C@@H]1Sc1ccccc1`, for which the composite z-score in [1] is -0.102; in test [2], -0.683; in test [3] it was 0.236; in test [4] it was -1.02; in test [5], -1.19; in test [6], -1.16. Also, the composite z-score in test [8] was -1.07; in test [9], 0.627. Besides, the z-score was -0.677 in [7] and 1.35 (inactive) in [10].
`CO[C@H]1O[C@H](CO)[C@@H](OC(=O)Nc2ccc(Br)cc2)[C@@H]2OC(=O)[C@@H](Cc3ccccc3)C/C=C/C[C@H](Cc3ccccc3)C(=O)O[C@@H]12`: the composite z-score came to 2.43 in [1]; 1.16 in test [2]; 0.619 in test [3]; 0.442 in test [4]; 0.313 in test [5]; 0.397 in test [6]. For the same molecule, the composite z-score in [8] is -0.0196; in test [9] it was 0.424. Further, the z-score was 2.5 in [7] and -1.38 (inactive) in [10].
Consider `O=C1C2C=CC(C(O)c3ccco3)N(Nc3ccccc3F)C2C(=O)N1c1ccccc1` (stereo not given), for which the composite z-score in test [1] is 0.0678; in [2], 0.512; in test [3], 0.705; in [4], 0.791; in test [5], 0.235; in test [6], -0.327. The composite z-score is -0.531 in test [8] and 0.826 in [9]. Also, the z-score in test [7] is -0.537; in test [10], -0.0425 (inactive).
Take `CC(=O)N1CC2(CC2)CC1c1ccccc1` (stereo not given): the composite z-score in test [1] was 0.712; in test [2], 0.678; in [3], 0.277; in test [4], 0.59; in [5], -0.0582; in test [6] it was 1.6. The composite z-score in [8] is -0.46; in [9], 0.251. Besides, the figures for the z-score in test [7] and in test [10] were 0.033 and 2.49 (inactive), respectively.

Values taken from PubChem BioAssay.
